According to the supplement of paper PMC6411743:
± gives the standard deviation of the averaged measurements. Targets with the largest changes are over-represented here; the source holds about 6,200 in all.

Columns and labels:
Experiment in all cases: NP40-soluble protein abundance relative to vehicle (solubility fold change) (ratio); higher = more soluble protein in presence of AMP-PNP
[1] = tested on: A0A087WZ62
Outline: (§1)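 Eight concentrations, 0.1 to 10 mM, were tested on Jurkat crude lysate for 10 min at room temperature and then 3 min at 37 °C, in three independent experiments. The lysate was solubilised with 0.8% NP40 and benzonase, ultracentrifuged, and the supernatant TMT-labelled for LC-MS/MS. Each value is the fold change against the detergent-processed vehicle in its own replicate, from vsn-normalised intensities.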

[2] = target: T1, A0A087X0V5|P29728|P29728-2 (UniProt P29728)
T1 sequence (whole entry): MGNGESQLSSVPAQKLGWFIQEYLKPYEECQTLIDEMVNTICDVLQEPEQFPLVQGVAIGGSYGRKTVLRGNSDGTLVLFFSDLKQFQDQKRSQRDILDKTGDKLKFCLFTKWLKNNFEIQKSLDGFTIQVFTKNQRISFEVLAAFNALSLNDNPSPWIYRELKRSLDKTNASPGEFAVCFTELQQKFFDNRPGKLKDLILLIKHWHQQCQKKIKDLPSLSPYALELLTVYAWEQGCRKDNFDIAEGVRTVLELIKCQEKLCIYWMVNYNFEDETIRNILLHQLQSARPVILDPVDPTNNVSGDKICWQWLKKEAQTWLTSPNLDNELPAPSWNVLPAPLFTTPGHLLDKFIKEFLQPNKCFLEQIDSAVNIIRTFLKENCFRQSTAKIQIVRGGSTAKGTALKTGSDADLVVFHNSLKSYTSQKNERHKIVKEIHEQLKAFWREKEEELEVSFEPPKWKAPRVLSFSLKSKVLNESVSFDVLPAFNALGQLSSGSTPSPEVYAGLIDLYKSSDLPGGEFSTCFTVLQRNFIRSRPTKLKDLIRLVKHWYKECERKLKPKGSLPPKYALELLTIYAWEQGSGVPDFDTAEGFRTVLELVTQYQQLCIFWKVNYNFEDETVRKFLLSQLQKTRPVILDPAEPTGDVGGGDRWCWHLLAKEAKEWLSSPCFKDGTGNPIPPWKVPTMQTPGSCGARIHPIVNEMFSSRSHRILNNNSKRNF
Outline: as §1

[3] = target: A0A087X1K6|H0YK05|Q9Y2Y9 (UniProt Q9Y2Y9)
Outline: as §1

[4] = target: A0A087X1Z1|A0A0G2JPW5|A0A0G2JQX1|A0A0G2JSA7|Q96RT8|Q96RT8-2 (UniProt Q96RT8)
Outline: as §1

[5] = target: A0A096LP25|Q2M2I8|Q2M2I8-2 (UniProt Q2M2I8)
Outline: as §1

Sequence of A0A096LP25|Q2M2I8|Q2M2I8-2 (Q2M2I8 whole entry, looked up, one chain of several): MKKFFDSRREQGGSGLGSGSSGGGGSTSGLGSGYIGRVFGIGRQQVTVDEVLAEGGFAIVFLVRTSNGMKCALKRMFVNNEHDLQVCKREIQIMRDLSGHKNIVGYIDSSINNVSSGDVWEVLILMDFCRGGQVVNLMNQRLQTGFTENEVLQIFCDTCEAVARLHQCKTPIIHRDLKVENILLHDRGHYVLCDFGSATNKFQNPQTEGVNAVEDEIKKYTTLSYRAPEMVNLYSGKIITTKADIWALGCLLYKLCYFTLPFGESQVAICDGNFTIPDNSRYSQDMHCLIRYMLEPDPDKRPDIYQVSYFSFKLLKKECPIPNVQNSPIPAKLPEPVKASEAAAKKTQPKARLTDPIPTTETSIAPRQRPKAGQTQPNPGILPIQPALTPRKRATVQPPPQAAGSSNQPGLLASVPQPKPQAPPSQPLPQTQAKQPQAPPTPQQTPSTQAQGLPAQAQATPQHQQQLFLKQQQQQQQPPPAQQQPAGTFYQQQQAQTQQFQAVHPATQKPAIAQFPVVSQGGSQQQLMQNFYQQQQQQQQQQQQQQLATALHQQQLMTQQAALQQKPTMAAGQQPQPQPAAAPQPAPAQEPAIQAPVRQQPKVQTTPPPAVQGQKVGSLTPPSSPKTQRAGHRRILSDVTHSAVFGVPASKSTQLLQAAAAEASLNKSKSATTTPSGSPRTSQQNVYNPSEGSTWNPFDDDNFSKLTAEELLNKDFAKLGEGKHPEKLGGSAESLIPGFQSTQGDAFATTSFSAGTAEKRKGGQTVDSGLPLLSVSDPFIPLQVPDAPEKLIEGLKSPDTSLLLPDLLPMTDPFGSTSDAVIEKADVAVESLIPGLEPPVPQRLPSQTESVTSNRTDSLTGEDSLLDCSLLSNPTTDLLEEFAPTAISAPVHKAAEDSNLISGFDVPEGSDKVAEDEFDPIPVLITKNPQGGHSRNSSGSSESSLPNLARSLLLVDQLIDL
Sequence of A0A087X1K6|H0YK05|Q9Y2Y9 (Q9Y2Y9 whole entry, one chain of several): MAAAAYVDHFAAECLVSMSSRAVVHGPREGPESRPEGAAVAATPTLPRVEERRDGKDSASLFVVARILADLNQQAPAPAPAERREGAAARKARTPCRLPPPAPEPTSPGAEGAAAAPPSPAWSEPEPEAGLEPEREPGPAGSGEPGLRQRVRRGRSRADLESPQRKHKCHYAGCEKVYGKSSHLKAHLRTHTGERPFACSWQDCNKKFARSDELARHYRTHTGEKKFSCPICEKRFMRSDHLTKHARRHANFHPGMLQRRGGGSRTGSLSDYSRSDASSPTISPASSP
Sequence of A0A087X1Z1|A0A0G2JPW5|A0A0G2JQX1|A0A0G2JSA7|Q96RT8|Q96RT8-2 (Q96RT8 whole entry, one chain of several): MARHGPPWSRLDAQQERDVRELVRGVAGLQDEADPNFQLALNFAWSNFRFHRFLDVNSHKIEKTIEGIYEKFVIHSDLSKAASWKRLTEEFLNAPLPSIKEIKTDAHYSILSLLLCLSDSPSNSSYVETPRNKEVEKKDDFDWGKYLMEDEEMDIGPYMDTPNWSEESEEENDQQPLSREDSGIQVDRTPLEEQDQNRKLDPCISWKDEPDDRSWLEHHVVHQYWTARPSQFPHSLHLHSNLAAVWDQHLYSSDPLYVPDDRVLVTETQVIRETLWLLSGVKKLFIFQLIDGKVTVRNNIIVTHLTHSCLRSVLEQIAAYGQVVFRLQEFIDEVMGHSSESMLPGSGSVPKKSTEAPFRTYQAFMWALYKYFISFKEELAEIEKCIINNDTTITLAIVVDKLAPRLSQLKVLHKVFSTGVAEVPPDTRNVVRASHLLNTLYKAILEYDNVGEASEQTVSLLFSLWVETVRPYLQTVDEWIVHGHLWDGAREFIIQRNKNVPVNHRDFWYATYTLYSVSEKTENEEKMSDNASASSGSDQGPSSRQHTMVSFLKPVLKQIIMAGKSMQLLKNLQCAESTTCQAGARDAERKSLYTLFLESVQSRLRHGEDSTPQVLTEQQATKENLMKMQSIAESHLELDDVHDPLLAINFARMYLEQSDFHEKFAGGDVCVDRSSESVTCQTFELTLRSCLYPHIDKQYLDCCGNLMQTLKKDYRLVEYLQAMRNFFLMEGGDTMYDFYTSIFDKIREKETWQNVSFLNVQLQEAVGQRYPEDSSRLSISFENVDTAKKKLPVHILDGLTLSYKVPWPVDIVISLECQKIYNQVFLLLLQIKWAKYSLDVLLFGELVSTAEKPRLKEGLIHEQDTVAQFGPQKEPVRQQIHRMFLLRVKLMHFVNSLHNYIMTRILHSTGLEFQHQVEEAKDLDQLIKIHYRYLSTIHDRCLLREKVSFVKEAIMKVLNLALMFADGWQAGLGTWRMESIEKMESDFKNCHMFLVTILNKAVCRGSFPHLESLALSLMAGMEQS

## Nc1ncnc2c1ncn2[C@@H]1O[C@H](COP(=O)(O)OP(=O)(O)NP(=O)(O)O)[C@@H](O)[C@H]1O [adenylyl imidodiphosphate]
[1]; concentration: 6mM
  NP40-soluble protein abundance: 0.952 ± 0.014
[1]; concentration: 8mM
  NP40-soluble protein abundance: 0.946 ± 0.028
[1]; concentration: 10mM
  NP40-soluble protein abundance: 0.936 ± 0.017
[2]; concentration: 1mM
  NP40-soluble protein abundance: 1.13 ± 0.0059
[2]; concentration: 2mM
  NP40-soluble protein abundance: 1.07 ± 0.091
[2]; concentration: 4mM
  NP40-soluble protein abundance: 1.26 ± 0.049
[2]; concentration: 6mM
  NP40-soluble protein abundance: 1.24 ± 0.086
[2]; concentration: 8mM
  NP40-soluble protein abundance: 1.358 ± 0.011
[2]; concentration: 10mM
  NP40-soluble protein abundance: 1.29 ± 0.02
[3]; concentration: 1mM
  NP40-soluble protein abundance: 0.998 ± 0.029
[3]; concentration: 2mM
  NP40-soluble protein abundance: 0.998 ± 0.03
[3]; concentration: 4mM
  NP40-soluble protein abundance: 0.971 ± 0.024
[3]; concentration: 6mM
  NP40-soluble protein abundance: 1.01 ± 0.016
[3]; concentration: 8mM
  NP40-soluble protein abundance: 0.991 ± 0.03
[3]; concentration: 10mM
  NP40-soluble protein abundance: 0.996 ± 0.0047
[4]; concentration: 1mM
  NP40-soluble protein abundance: 0.946 ± 0.021
[4]; concentration: 2mM
  NP40-soluble protein abundance: 1 ± 0.057
[4]; concentration: 4mM
  NP40-soluble protein abundance: 0.951 ± 0.032
[4]; concentration: 6mM
  NP40-soluble protein abundance: 0.972 ± 0.029
[4]; concentration: 8mM
  NP40-soluble protein abundance: 0.962 ± 0.018
[4]; concentration: 10mM
  NP40-soluble protein abundance: 0.96 ± 0.016
[5]; concentration: 1mM
  NP40-soluble protein abundance: 1.07 ± 0.02
[5]; concentration: 2mM
  NP40-soluble protein abundance: 1.11 ± 0.041
[5]; concentration: 4mM
  NP40-soluble protein abundance: 1.11 ± 0.026
[5]; concentration: 6mM
  NP40-soluble protein abundance: 1.09 ± 0.024
[5]; concentration: 8mM
  NP40-soluble protein abundance: 1.08 ± 0.02
[5]; concentration: 10mM
  NP40-soluble protein abundance: 1.11 ± 0.012
